In PubChem BioAssay (NCATS):
“And” between values parts separate entries of the source, which are not always exact repeats. Equal entries are not always repeated. Records with an inconclusive call do not appear. Where a structure was tested more than once in an assay, its records may differ in their call. The source made the active and inactive calls. Unless noted, calls come from the whole dose curve; as a rule, active = well fitted curve in the direction sought with a large enough effect; inconclusive = small, poorly fitted or top-dose-only effect, or another doubt; inactive = no such curve, though single readings can be large; an effect the other way counts as inactive or inconclusive.

What was measured:
[1] = Cell Viability - LYMP2-002 (AID 977);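 note: potency is the fitted concentration of half-maximal effect; compound exposure lasted 24 h at 37 °C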
Method in brief: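 Human lymphoblastoid LYMP2-002 cells, 2500 per well, exposed to compounds for 24 h at 37 C in complete medium; viability read as intracellular ATP by CellTiter-Glo luminescence, AC50 from Hill fits.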

[2] = Cell Viability - LYMP2-006 (AID 978); note: potency is the fitted concentration of half-maximal effect; nearly all actives have a fitted effect of over 60% in size
Method in brief: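 Human lymphoblastoid cells, 2500 per well, were preincubated 5 hr at 37 C, then exposed to compounds for 24 hr at 37 C in complete medium. Viability was read as intracellular ATP by CellTiter-Glo luminescence; AC50 from Hill-equation fits of qHTS concentration-response data.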

[3] = Cell Viability - LYMP2-007 (AID 979);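 note: potency is the fitted concentration of half-maximal effect; cells exposed to compound for 24 h before reading; nearly all actives have a fitted effect of over 60% in size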
Method in brief: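 Human lymphoblastoid cells (2500/well) were plated in complete medium, incubated 5 hr at 37 C, then exposed to compounds for 24 hr at 37 C. Intracellular ATP was read by CellTiter-Glo luminescence after 30 min at room temperature; AC50 from Hill fits.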

[4] = Cell Viability - LYMP2-008 (AID 980); note: potency is the fitted concentration of half-maximal effect; nearly all actives have a fitted effect of over 60% in size
Method in brief: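 Human lymphoblastoid cells (2500/well) were plated, held 5 hr at 37 C, then exposed to compounds for 24 hr at 37 C in complete medium. Intracellular ATP was read by CellTiter-Glo luminescence; AC50 from Hill-fitted concentration-response.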

[5] = Cell Viability - LYMP2-010 (AID 981); note: potency is the fitted concentration of half-maximal effect; nearly all actives have a fitted effect of over 55% in size
Method in brief: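 Human lymphoblastoid LYMP2-010 cells (2500/well) were preincubated 5 hr at 37 C, then exposed to compounds for 24 hr at 37 C in complete medium. Intracellular ATP was measured by CellTiter-Glo luminescence after 30 min at room temperature; AC50 from Hill-fitted concentration-response.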

[6] = Cell Viability - LYMP2-012 (AID 982);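 note: cellular ATP by luciferase luminescence where a drop means cytotoxicity; potency is the fitted concentration of half-maximal effect; cells exposed to compound for one day before reading; nearly all actives have a fitted effect of over 55% in size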
[7] = Cell Viability - LYMP2-014 (AID 983); note: potency is the fitted concentration of half-maximal effect; nearly all actives have a fitted effect of over 50% in size
Method in brief: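 Human lymphoblastoid cells (2500/well) were pre-incubated 5 hr at 37 C, then exposed to compounds in complete medium for 24 hr at 37 C. Intracellular ATP was read by CellTiter-Glo luminescence after 30 min at room temperature; AC50 from Hill fits.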

[8] = Cell Viability - LYMP2-016 (AID 984); note: potency is the fitted concentration of half-maximal effect; nearly all actives have a fitted effect of over 55% in size
Method in brief: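 Human lymphoblastoid cells (LYMP2-016), 2500/well in complete medium, preincubated 5 hr at 37 C, then compound-treated 24 hr at 37 C. Intracellular ATP read by CellTiter-Glo luminescence after 30 min at room temperature; AC50 from Hill-equation concentration-response fits.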

[9] = Cell Viability - LYMP2-018 (AID 985);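 note: potency is the fitted concentration of half-maximal effect; compound exposure lasted 24 hr at 37 °C; nearly all actives have a fitted effect of over 50% in size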
Method in brief: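 Human lymphoblastoid cells (2500/well) were pre-incubated 5 hr at 37 C, then exposed to compounds for 24 hr at 37 C in complete medium. Viability was read as intracellular ATP by CellTiter-Glo luminescence; AC50 values came from Hill-equation fits.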

[10] = Cell Viability - LYMP2-020 (AID 986); note: potency is the fitted concentration of half-maximal effect; nearly all actives have a fitted effect of over 55% in size
Method in brief: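 Human lymphoblastoid cells, 2500/well, were pre-incubated 5 hr at 37 C, then exposed to compounds for 24 hr at 37 C in complete medium. Intracellular ATP was read by CellTiter-Glo luminescence, and AC50 was derived by Hill fitting of concentration-response data.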

[11] = Cell Viability - LYMP2-022 (AID 987)
Method in brief: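 Human lymphoblastoid cells, 2500/well, preincubated 5 hr at 37 C, then exposed to compounds over a concentration range for 24 hr at 37 C in complete medium. Viability read as intracellular ATP by CellTiter-Glo luminescence after 30 min at room temperature; AC50 from Hill fits.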

[12] = Cell Viability - LYMP2-024 (AID 988); note: potency is the fitted concentration of half-maximal effect; nearly all actives have a fitted effect of over 60% in size
Method in brief: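 Human lymphoblastoid cells (2500/well) in complete medium were preincubated 5 hr at 37 C, then exposed to compounds for 24 hr at 37 C. Intracellular ATP was read by CellTiter-Glo luminescence; AC50 from Hill-equation fits of concentration-response data.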

[13] = Cell Viability - LYMP2-026 (AID 989); note: potency is the fitted concentration of half-maximal effect; nearly all actives have a fitted effect of over 50% in size
Method in brief: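 Human lymphoblastoid cells (2500/well) in complete medium were preincubated 5 hr at 37 C, then exposed to compounds for 24 hr at 37 C. Cellular ATP was read by CellTiter-Glo luminescence; AC50 from Hill-equation fits of concentration-response data.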

[14] = Cell Viability - LYMP1-002 - Assay at 24 hr (AID 993); note: potency is the fitted concentration of half-maximal effect
Method in brief: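 Human lymphoblastoid LYMP1-002 cells, 2500/well in complete medium, were treated with compounds for 24 h at 37 C; intracellular ATP was read by CellTiter-Glo luminescence. AC50 values came from Hill-equation fits of qHTS concentration-response data.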

[15] = Cell Viability - LYMP1-002 - Assay at 40 hr (AID 994); note: nearly all actives have a fitted effect of over 60% in size; note: potency is the fitted concentration of half-maximal effect
Method in brief: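 Human lymphoblastoid cells, 2500/well in complete medium, were preincubated 5 hr at 37 C, then exposed to compounds for 40 hr at 37 C. Intracellular ATP was read by CellTiter-Glo luminescence after 30 min at room temperature; AC50 from Hill-equation fits.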

[16] = target: Alpha-galactosidase (Coffea arabica) (UniProt Q42656); assay: Counterscreen for Glucocerebrosidase Inhibitors: qHTS Assay for Coffee Bean alpha-Galactosidase at pH 5.9 (AID 998);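 note: plate controls were uninhibited enzyme for no effect and no-enzyme basal signal for full effect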
Alpha-galactosidase (Coffea arabica), sequence (Q42656 whole entry, looked up): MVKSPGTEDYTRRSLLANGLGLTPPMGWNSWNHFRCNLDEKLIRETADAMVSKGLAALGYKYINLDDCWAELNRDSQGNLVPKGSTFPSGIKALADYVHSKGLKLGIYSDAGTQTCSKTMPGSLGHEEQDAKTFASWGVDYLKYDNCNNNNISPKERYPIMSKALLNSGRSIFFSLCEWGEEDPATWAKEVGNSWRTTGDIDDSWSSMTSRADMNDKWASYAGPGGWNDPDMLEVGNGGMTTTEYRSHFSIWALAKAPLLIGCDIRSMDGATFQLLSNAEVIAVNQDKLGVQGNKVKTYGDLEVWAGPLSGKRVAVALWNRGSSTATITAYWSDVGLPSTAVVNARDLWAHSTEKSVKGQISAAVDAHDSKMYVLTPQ
Method in brief: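 Green coffee bean enzyme (2 nM) with 4-methylumbelliferyl alpha-D-galactopyranoside (80 uM) in 50 mM citric acid, 0.005% Tween-20, pH 5.9, 20 min at room temperature; compounds 0.7 nM–77 uM. Stopped at pH 10, fluorescence Ex365/Em440; Hill-fit AC50.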

[17] = qHTS Assay for Lipid Storage Modulators (AID 1519; calls by dose curve; for activity change, negative = inhibition: % is set by controls: 0 for no effect and ±100 for the full control effect); conditions: Drosophila S3 cells, BODIPY lipid droplet/cell ratio, laser cytometry, cells loaded with oleic acid
Method in brief: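 Cells seeded at 5,000 per well were treated with compounds over a concentration series and loaded with oleic acid (400 uM, as added). Lipid droplet fluorescence (488 nm excitation, 500-530 nm channel) was read by laser-scanning cytometry and normalized to 20 uM Triacsin C.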

[18] = target: Alpha-galactosidase A (Homo sapiens) (UniProt P06280); assay: Counterscreen for Glucocerebrosidase Inhibitors: qHTS Assay for Human alpha-Galactosidase at pH 4.5 (AID 992); note: 0% is about no effect
Alpha-galactosidase A (Homo sapiens), sequence (P06280 whole entry, looked up): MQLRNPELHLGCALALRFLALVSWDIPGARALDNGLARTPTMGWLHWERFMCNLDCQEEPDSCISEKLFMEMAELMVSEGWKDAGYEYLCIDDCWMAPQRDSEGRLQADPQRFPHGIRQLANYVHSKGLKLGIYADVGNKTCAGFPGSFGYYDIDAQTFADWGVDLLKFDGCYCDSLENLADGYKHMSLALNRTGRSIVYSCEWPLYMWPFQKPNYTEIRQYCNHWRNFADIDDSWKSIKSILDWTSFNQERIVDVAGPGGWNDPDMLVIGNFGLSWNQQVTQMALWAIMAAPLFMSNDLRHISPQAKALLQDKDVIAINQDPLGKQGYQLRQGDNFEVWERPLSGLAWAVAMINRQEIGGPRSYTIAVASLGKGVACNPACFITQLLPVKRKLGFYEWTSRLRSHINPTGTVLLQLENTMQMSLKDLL
Method in brief: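 Enzyme at 2 nM final was combined with compound (0.7 nM to 77 uM) and 80 uM 4-methylumbelliferyl alpha-D-galactopyranoside in 50 mM citric acid, 0.005% Tween-20, pH 4.5. After 20 min at room temperature, fluorescence was read (Ex 365/Em 440 nm); AC50 came from Hill fits.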

[19] = target: alpha-glucosidase (Oryza sativa, rice) (UniProt Q653V4); assay: Counterscreen for Glucocerebrosidase Inhibitors: qHTS Assay for Rice alpha-Glucosidase at pH 5.0 (AID 997);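 note: 0% = full activity with enzyme and -100% = basal without enzyme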
Method in brief: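 Rice alpha-glucosidase (4 nM final) with 400 uM 4-methylumbelliferyl-alpha-D-glucopyranoside in citrate buffer pH 5.0, 20 min at room temperature, stopped at pH 10; fluorescence 365/440 nm, compounds 0.7 nM–77 uM, AC50 from Hill fits.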

[20] = Validation of Assay for Modulators of Lamin A Splicing (AID 1459; active = well fitted curve in the direction sought with a large enough effect in the signal ratio; the % refers to the signal ratio;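 note: cells exposed to compound for two days before reading; 0% is about no effect; ratio rise marks activators and ratio drop marks inhibitors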)
Method in brief: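 S3 HeLa cells stably expressing a lamin A-EGFP splicing minigene and DsRed2 were seeded at 600 cells/well in Opti-MEM with 2% FBS, pin-dosed, and incubated 48 hrs at 37 °C, 5% CO2. Laser-scanning cytometry (488 nm) gave GFP/RFP total intensity ratio.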

[21] = measured here: cell count channel max response
[22] = measured here: lipid channel max response

CC[n+]1c(-c2ccccc2)c2cc(N)ccc2c2ccc(N)cc21
active: Potency [1] 15.8 µM | Potency [2] 10 µM | Potency [3] 12.6 µM | Potency [4] 10 µM | Potency [5] 12.6 µM | Potency [6] 7.94 µM | Potency [7] 10 µM | Potency [8] 15.8 µM | Potency [9] 10 µM | Potency [10] 15.8 µM | Potency [11] 7.94 µM | Potency [12] 12.6 µM | Potency [13] 15.8 µM | Potency [14] 31.6 µM | Potency [15] 31.6 µM

O=C(CCl)c1ccc(Cl)cc1Cl
active: Potency [1] 7.94 µM | Potency [2] 7.94 µM | Potency [3] 5.01 µM | Potency [4] 7.94 µM | Potency [5] 2.51 µM | Potency [6] 3.16 µM | Potency [7] 5.01 µM | Potency [8] 5.01 µM | Potency [9] 3.16 µM | Potency [10] 5.01 µM | Potency [11] 2 µM | Potency [12] 2.51 µM | Potency [13] 6.31 µM | Potency [14] 15.8 µM | Potency [15] 25.1 µM

Cc1cc(C(C)(C)C)cc(C)c1CC1=NCCN1
3.95% and 14.5%: max response [17, 22]
-1.09% and 8.12%: max response [17, 21]
inactive: outcome [16] | activity change, negative = inhibition ([17]; at 25.7 µM (top of the series)) 0.58% | activity change, negative = inhibition ([17]; at 57.5 µM (top of the series)) 0.173%

C[C@@H]1C[C@@H]([C@H](O)CC2CC(=O)NC(=O)C2)C(=O)[C@@H](C)C1
1.26 µM (active) and inactive: Potency [15]
inactive: Potency [14]
active: Potency [2] 2.51 µM | Potency [5] 1 µM | Potency [6] 631 nM and 794 nM | Potency [9] 1 µM | Potency [10] 0.794 µM | Potency [11] 794 nM and 1 µM | Potency [12] 0.794 µM | Potency [13] 1 µM

O=C(CCCN1CCC(n2c(=O)[nH]c3ccccc32)CC1)c1ccc(F)cc1
-5.85%: max response [17, 21]
-3.11%: max response [17, 22]
inactive: activity change, negative = inhibition ([17]; at 25.7 µM (top of the series)) 0.264%

CCCCCCCCCCCC[N+](C)(C)CCOc1ccccc1
active: Potency [1] 50.1 µM | Potency [2] 20 µM | Potency [3] 25.1 µM | Potency [4] 25.1 µM | Potency [5] 39.8 µM | Potency [6] 39.8 µM | Potency [7] 39.8 µM | Potency [8] 31.6 µM | Potency [9] 39.8 µM | Potency [10] 39.8 µM | Potency [11] 39.8 µM | Potency [12] 39.8 µM | Potency [13] 39.8 µM | Potency [14] 7.94 µM | Potency [15] 31.6 µM

CCCC(C)C1(CC)C(=O)N=C(S)NC1=O (stereo unspecified)
1.05%: max response [17, 22]
-3.79%: max response [17, 21]
inactive: activity change, negative = inhibition ([17]; at 57.5 µM (top of the series)) 4.86%

O=C(O)c1nn(Cc2ccc(Cl)cc2Cl)c2ccccc12
inactive: outcome [18] | outcome [19] | outcome [16] | outcome [20]

C[C@H](N)[C@H](O)c1ccc(O)c(O)c1
inactive: outcome [18] | outcome [19] | outcome [16] | activity change, negative = inhibition ([17]; at 25.7 µM (top of the series)) -2.9%
-12%: max response [17, 21]
-13.5%: max response [17, 22]

CN1[C@@H]2CC[C@H]1CC(OC(=O)c1cc(Cl)cc(Cl)c1)C2 (stereo partly specified)
27.7%: max response [17, 22]
20.8%: max response [17, 21]
inactive: outcome [18] | outcome [19] | outcome [16] | activity change, negative = inhibition ([17]; at 57.5 µM (top of the series)) 4.19%

C[N+](C)(C)CCOC(=O)CCC(=O)OCC[N+](C)(C)C
inactive: outcome [16]

Clc1ccc(CSC(Cn2ccnc2)c2ccc(Cl)cc2Cl)cc1 (stereo unspecified)
12.4%: max response [17, 22]
inactive: activity change, negative = inhibition ([17]; at 57.5 µM (top of the series)) 11.1%
-1.1%: max response [17, 21]
